# Only some compounds are listed: those with a hit (about 2.9% of all), similar ones and a draw of the others.
# SNCA viab count = GF-AFC viability counterscreen for inhibitors of alpha-synuclein gene (SNCA) expression. AID 1671193, 2021. HEK-293-SNCA-luc viability, GF-AFC fluorescence, 24 h. Potency, µM (top dose mostly 57.1 µM), inactives show top-dose activity change, negative = cytotoxicity, hits mostly cytotoxic. hit rate 0.12% among 150,000;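 note: potency is the fitted concentration of half-maximal effect; 0% = DMSO-treated cells and -100% = medium-only wells without cells; nearly all actives have a fitted effect of over 30% in size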
#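 HEK-293-SNCA-luc cells (1500/well) plated 24 h, then exposed 24 h to a dilution series; GF-AFC added 30 min at 37C, fluorescence 405/540 nm; normalised to medium-only and DMSO wells, Hill fit.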
# IP6K1 inhibitor = Primary qHTS assay for small molecule inhibitors of Inositol hexaphosphate kinase 1 (IP6K1) | activity change, % (series mostly up to about 58 µM) | IP6K1 kinase, ADP-Glo luminescence, 2 h; hits give low values | hit rate 0.81% among 140,000 | Inositol hexakisphosphate kinase 1 (Homo sapiens), Q92551; in the data active = activity change below about -25%; note: % is set by controls: 0 for no effect and ±100 for the full control effect
# Target sequence (Q92551 whole entry, looked up): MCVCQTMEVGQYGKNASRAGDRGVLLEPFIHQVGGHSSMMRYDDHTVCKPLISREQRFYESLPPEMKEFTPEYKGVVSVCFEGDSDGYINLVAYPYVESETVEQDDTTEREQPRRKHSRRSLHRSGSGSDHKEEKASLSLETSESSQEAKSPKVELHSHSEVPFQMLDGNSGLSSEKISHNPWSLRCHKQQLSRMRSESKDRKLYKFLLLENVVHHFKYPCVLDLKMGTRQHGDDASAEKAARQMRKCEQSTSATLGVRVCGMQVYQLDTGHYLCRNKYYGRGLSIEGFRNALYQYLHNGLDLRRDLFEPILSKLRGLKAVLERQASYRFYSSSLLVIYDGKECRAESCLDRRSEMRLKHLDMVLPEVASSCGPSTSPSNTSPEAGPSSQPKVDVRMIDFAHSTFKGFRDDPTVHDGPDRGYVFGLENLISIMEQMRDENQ
#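 ADP-Glo luminescence measures ADP made by human IP6K1 during a 2 h RT reaction with ATP/IP6 (mix at 1.3 mM/130 uM); top library doses 57.5 and 19.1 uM final.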
# SNCA expr inhib = Primary qHTS assay for inhibitors of alpha-synuclein gene (SNCA) expression; HEK-293 SNCA-luciferase knock-in, luminescence, 24 h; Potency, µM (series often up to 57.2 µM), for the others: at the highest dose activity change, negative = inhibition, hits mostly inhibitors; hit rate 0.17% among 140,000; AID 1671194, 2021;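 note: potency is the fitted concentration of half-maximal effect; plate controls were DMSO cells for no effect and cell-free wells for full effect; nearly all actives have a fitted effect of over 45% in size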
# KDM5B inhibitor = Primary screen for KDM5B Histone Demethylases FDH-coupled qHTS | Lysine-specific demethylase 5B (Homo sapiens), Q9UGL1 | KDM5B demethylase, FDH-coupled NADH fluorescence (FDH is formaldehyde dehydrogenase) | Potency, µM (highest dose often 57.7 µM), actives largely listed as inhibitors | hit rate 2.6% among 220,000; note: potency is the fitted concentration of half-maximal effect; 0% is about no effect; nearly all actives have a fitted effect of over 70% in size
#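 Coupled FDH/NAD⁺ fluorescence readout. KDM5BΔAP 200 nM final; compound titration, 10 min RT preincubation; substrate mix 12.5 µM H3K4me3, 25 µM 2-OG, 50 µM Fe(II), 100 µM ascorbate, 0.25 mM NAD⁺, 0.25 U/mL FDH; ΔRFU over 30 min.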
# Numbers without * were called inactive; i = inactive; ? = inconclusive; · = no result shown; [ ] = dose if it differs, or a comment. Unless noted, calls come from the whole dose curve; as a rule, active = well fitted curve in the direction sought with a large enough effect; inconclusive = small, poorly fitted or top-dose-only effect, or another doubt; inactive = no such curve, though single readings can be large; an effect the other way counts as inactive or inconclusive.
SMILES,SNCA viab count,IP6K1 inhibitor,SNCA expr inhib,KDM5B inhibitor
O=C(Nc1ccc(CC23CC4CC(CC(C4)C2)C3)cc1)c1ccc(F)cc1,·,·,·,i
COc1cccc(-c2cccc(C(=O)N3CCN(C(=O)Cc4ccccn4)CC3)c2)c1,1.9%[12.5 µM],-4.8,-3.9%,·
COc1ccc(CC(=O)N2CCN(c3nc4ncccc4o3)CC2)cc1,12.4%,-1.1,27.9%,?
CC(C)CCNC(=O)C1(CCO)CCN(c2ncccn2)C1 (centres undefined),-4.9%,-6.5,3.8%,25.1µM*
Cc1ccc(-c2ccc3nnc(CNC(=O)c4cccc(N(C)C)c4)n3n2)cc1C,-10.4%,-16.2,143.6%,i
CCCN(C)C(=O)c1ccc(-c2nnc3ccc(NC(=O)C4CCC4)cn23)cc1,-7.7%,5.7,-9.1%,22.4µM*
O=C1NC2(CCN(Cc3ccc(OC(F)(F)F)cc3)C2)COc2ccccc21 (centres undefined),0.6%,5.0,-4.7%,22.4µM*
Cc1nn(-c2ccccc2)c2c1C(C1CC1)N(CC1CN(C(=O)Nc3ccc(Cl)cc3)C1)C2=O (centres undefined),·,-5.4,·,·
Cc1cccc(C(=O)Nc2c(-c3ccccc3)nc3cc(C)ccn23)c1,?,3.9,28.0%,i
Cc1nc(CN2Cc3nc(Nc4ccc(C(F)(F)F)cc4)ccc3OCC2=O)cs1,?,-6.5,-33.6%[87.6 µM],35.5µM*
CCCCN(Cc1ccco1)C(=O)Cn1ncc2c([nH]c3ccccc32)c1=O,-17.1%,17.0,-20.0%,?
CCc1ccc(C(=O)NCc2nnc3cc(-c4nc(C(C)C)no4)ccn23)cc1,-29.6%,-5.8,?,i
Fc1cccc(CN2CCNc3cnc(OCc4cccnc4)cc3C2)c1,4.0%[87.6 µM],-17.1,-18.7%[87.6 µM],?
Cc1cn2nc(C(=O)Nc3ccc(C(=O)NCCc4cccs4)cc3)cc2c(=O)[nH]1,-7.8%,7.1,-24.0%,25.1µM*
C#CCNC(=O)c1nc(C(C)(C)C)c2ccccn12,-0.7%[87.6 µM],-8.2,2.5%[87.6 µM],112µM*
Cc1cccc(NC(=O)c2cc3c(N4CCSCC4)nc(C)cn3n2)c1,-3.9%,0.9,46.7%,31.6µM*
CN(C)CCNC(=O)c1ccc(-c2nnc3ccc(NC(=O)C4CCC4)cn23)cc1,3.2%,0.0,2.7%,?
CC(=O)Nc1ccc(NC(=O)c2cc3n(n2)CC(c2ccc(Cl)cc2)OC3)cc1 (centres undefined),-6.9%,-0.4,-35.2%,?
COc1cccc(CCNC(=O)C2(c3ccc(Cl)cc3)CCOCC2)c1,·,22.3,·,·
COC[C@@H]1CN(c2ncccn2)C[C@H]1C(=O)NCCn1cccn1,-48.5%,9.1,-13.0%,20µM*
COc1cccc(-c2cc3c(=O)n(CCNC(=O)c4cc(C)cc(C)c4)ccn3n2)c1,-12.5%,-11.9,41.0%,31.6µM*
Cc1noc2c(NCc3ccncc3)cc(-c3ccc(Cl)cc3)nc12,-16.5%[87.6 µM],-11.5,-12.4%[87.6 µM],i
COCCNC(=O)c1nc(-c2cccc(C(F)(F)F)c2)c2cnccn12,-4.2%,0.0,-7.8%,25.1µM*
O=C(Cc1ccccc1)Nc1sc2c(c1C(=O)Nc1ccc(Cl)cc1)CCCC2,0.0%,-30.4*,28.2%,?
CN1CCC2(C1)CN(CC1CC1)c1ccc(C(=O)NC3COC3)cc12 (centres undefined),2.1%[87.6 µM],-0.5,15.3%[87.6 µM],35.5µM*
SMILES,SNCA viab count,IP6K1 inhibitor,SNCA expr inhib,KDM5B inhibitor
CCOc1cccc(-c2noc(-c3nnn4c3COC(c3ccc(Cl)cc3)C4)n2)c1 (centres undefined),4.3%,-0.3,?,22.4µM*
CCc1ccc(NC(=O)N2CCc3c(c4ccccc4n3C)C2)cc1,5.4%,-2.3,29.9%,28.2µM*
Cc1ccc(CNC(=O)c2ccc3nccn3c2)o1,1.8%[87.6 µM],-8.7,27.0%[87.6 µM],28.2µM*
COc1cc(-c2onc(C)c2C(=O)NCCCSC)cc(OC)c1OC,5.9%,-7.9,-15.9%,31.6µM*
CS(=O)(=O)N1CCCCC1CCNc1nccc(-c2cccnc2)n1 (centres undefined),1.3%,-1.1,-20.1%,31.6µM*
Cc1cccc(C(=O)NCc2nnc3cc(-c4nc(C)no4)ccn23)c1,13.1%,8.0,-13.4%,25.1µM*
Fc1ccccc1-c1noc(-c2nc(-c3ccc4c(c3)OCO4)no2)n1,-9.8%,3.5,-2.2%,25.1µM*
O=C(Nc1ccc(F)c(F)c1)c1cc2n(n1)CC(c1ccc(Cl)cc1)OC2 (centres undefined),3.8%,29.1,14.6%,i

# Source: PubChem (National Center for Advancing Translational Sciences (NCATS))
